Experimental data from PubChem BioAssay (NCATS).
Records with an inconclusive call do not appear. Entries that show only a call come without a potency. Active and inactive are the calls of the source. Calls come from the whole dose curve; as a rule, active = well fitted inhibition curve with a large enough effect; inconclusive = small, poorly fitted or top-dose-only effect; inactive = no such curve, though single readings can be large or run the other way.
Potency is the fitted concentration of half-maximal effect.

These molecules were tested against Nuclear receptor ROR-gamma (Homo sapiens) (UniProt P51449) (assay: qHTS assay for small molecule antagonists of the retinoid-related orphan receptor gamma (ROR-gamma) signaling pathway (AID 651802; note: nearly all actives have a fitted effect of over 60% in size)). Settings: ROR-gamma antagonist cell reporter assay; series mostly up to 92.2 µM.
Chain of Nuclear receptor ROR-gamma (Homo sapiens) (P51449 whole entry, looked up): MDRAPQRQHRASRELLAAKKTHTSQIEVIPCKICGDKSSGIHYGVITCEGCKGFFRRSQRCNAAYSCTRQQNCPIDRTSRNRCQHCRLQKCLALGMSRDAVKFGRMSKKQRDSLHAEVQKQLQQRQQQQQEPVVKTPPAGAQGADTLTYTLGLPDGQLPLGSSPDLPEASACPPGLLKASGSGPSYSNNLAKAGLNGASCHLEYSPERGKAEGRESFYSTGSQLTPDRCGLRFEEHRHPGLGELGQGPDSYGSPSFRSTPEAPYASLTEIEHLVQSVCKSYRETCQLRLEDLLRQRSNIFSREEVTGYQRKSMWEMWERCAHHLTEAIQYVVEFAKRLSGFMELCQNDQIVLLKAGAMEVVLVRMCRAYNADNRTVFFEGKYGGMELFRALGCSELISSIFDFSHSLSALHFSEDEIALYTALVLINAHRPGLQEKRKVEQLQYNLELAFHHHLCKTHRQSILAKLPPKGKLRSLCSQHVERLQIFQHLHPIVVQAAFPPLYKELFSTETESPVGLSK
How it was run: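 Luminescence (One-Glo, 30 min RT) measured 16 h after compound addition and doxycycline induction at 37C. Reporter: RORE-luciferase under TET-inducible ROR-gamma in CHO cells.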
With `Nc1ccc2cc3ccccc3cc2c1` the Potency was “inactive”. In the case of `CN(C)c1ccc(C2(c3ccc(N(C)C)cc3)OC(=O)c3cc(N(C)C)ccc32)cc1`, the Potency is reported as “inactive”. In the case of `Cc1cc(Nc2ccc(O)cc2)ccc1N`, the Potency is reported as 21.1 µM (active). With `CO[C@H]1/C=C/O[C@@]2(C)Oc3c(C)c(O)c4c(O)c(c5c(c4c3C2=O)NC2(CCN(CC(C)C)CC2)N=5)=NC(=O)/C(C)=C\C=C\[C@H](C)[C@H](O)[C@@H](C)[C@@H](O)[C@@H](C)[C@H](OC(C)=O)[C@@H]1C` the Potency was “inactive”. For `Cc1cc(O)c(C(C)(C)C)cc1Sc1cc(C(C)(C)C)c(O)cc1C`, the Potency was 4.22 µM (active). With `C=C(C)c1ccccc1` the Potency was “inactive”. For `O=C1OC2(c3cc(Br)c(O)c(Br)c3Oc3c2cc(Br)c(O)c3Br)c2c(Cl)c(Cl)c(Cl)c(Cl)c21`, the Potency was “inactive”. For `C/C=C1\C(=O)C[C@H]2[C@@H]3CCC4=CC(=O)CC[C@]4(C)[C@H]3CC[C@]12C`, the Potency was 33.5 µM (active). `CC(=O)Nc1ccc(C(=O)CCl)cc1` was tested, and the Potency was 9.44 µM (active). With `CCC(C)Nc1ccc(NC(C)CC)cc1` (configuration not stated) the Potency was 13.3 µM (active). In the case of `O=C=Nc1ccc(Cc2ccc(N=C=O)cc2)cc1`, the Potency is reported as “inactive”. In the case of `O=Cc1ccc(Cl)c(Cl)c1`, the Potency is reported as “inactive”.
